The values that follow come from ChEMBL document CHEMBL3988442, “University of Dundee, Small-Polar-MMV Screening Library” (2021).

The target in this assay is Shiga toxin 2 (Escherichia coli O157:H7) (UniProt P09385+P09386). Description: E. coli 0.157:H7 Shiga Toxin SOP - stx2 screening assay. In kind it is functional. As to conditions: 30 µM. Further details: scale not given: direction of the effect not stated beside the values.
As to `CC1=N[C@@]2(CC[C@@H]3CN(CC(=O)N(C)C)C[C@@H]32)C(=O)N1CC(C)C`, the Percent Effect is -75.1%. The result for `CC(NC(=O)COc1ccc(F)cc1)c1nnc2n1CCCCC2` (centres undefined) reads 13.1%; that for `CN(Cc1ccsc1)C(=O)c1cccc(NS(C)(=O)=O)c1`, -32.9%; that for `COC[C@]12COC[C@H]1CN(Cc1cc(OC)cc(OC)c1)C2`, -6.3%. As for `NC(=O)c1cnn2c1NCC(CNCCCOc1ccccc1F)C2` (centres undefined), the figure is 17.4%; as for `CN(C)C(=O)CN1CCCCC1c1nc(N)ncc1-c1ccccc1` (centres undefined), 1.46%; as for `CC1c2ncc(COc3cccnc3)n2CCN1C(=O)C1=CCCC1` (centres undefined), -30.8%. The result for `CN(Cc1cnn(C)c1)C(=O)Cn1c(CS(C)(=O)=O)nc2ccccc21` reads 1.77%; that for `CSC(C)C(=O)N1CCCN(Cc2cnn(C(C)C)c2)CC1` (centres undefined), 20.4%; that for `COc1ccc(OC)c(-c2nc(CN(C)Cc3nncn3C)c(C)o2)c1`, -20.1%. Regarding `Cc1cc(-c2cnc(NCc3cccnc3)nc2C(C)(C)C)on1`, the Percent Effect was 2.89%. The result for `COCC(NC(=O)c1cc[nH]n1)c1cccc(C(F)(F)F)c1` (centres undefined) reads -7.89%; that for `Cc1ccc(C(=O)Nc2cn[nH]c2)cc1C`, 16.5%; that for `Cc1cc(CNC(=O)NC(C)c2ccc(N3CCOCC3)cc2)no1` (centres undefined), -23.6%. Consider `O=C1NC2(CCN(C(=O)c3ccccc3)CC2)CC1c1cccnc1` (centres undefined), for which the Percent Effect was -5.71%. The result for `O=C(Cc1csc(-c2ccco2)n1)N1CCN(c2cnccn2)CC1` reads -70.6%.

For `Cc1cc(C)n(CCC(=O)N2CCCC(n3cncn3)C2)n1` (centres undefined), the Percent Effect was found to be 0.596%.

Regarding `CC(C)(C)c1nc(CN2CCCC(Cn3cncn3)C2)cs1` (centres undefined), the Percent Effect is 13.2%. As for `Cn1ncc2c1NC(=O)CC2c1ccc(O)cc1` (centres undefined), the figure is -13.8%.
